The test system of the experiment is MDA-MB-468 breast. Put plainly: NCI-60 one-dose screen, 48 h (100 = growth as untreated, 0 = no growth, -100 = all killed). To be noted: 10 µM unless noted.

Values joined by “and” are separate entries in the source; they are usually repeats but may differ in a detail not shown here. Equal values may be shown once. Compounds without any hit were thinned out: in the full panel of roughly 83,000, 20% have a hit.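 48-hour exposure, single concentration, 96-well plates; percent growth endpoint where 0 means no net growth. Active: below 10.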 Active and inactive are the calls of the source.

In the case of `Cc1nnc(-c2cc3c(ccc4ccccc43)oc2=O)c2cn(-c3ccc(Cl)cc3)nc12`, the growth was 96.4% (inactive).
Next, `Cc1ccc2[nH]c(-c3ccc(S(C)(=O)=O)cc3)c(/C=N/N=C(N)N)c2c1`: 81.1% (inactive).
With `Cc1ccc(N2CCN(C(=S)c3cccs3)CC2)cc1`, the growth was 88.7% (inactive).
As to `OC1CSSC1Cn1cnc2c(Nc3ccc(OCc4cccc(F)c4)c(Cl)c3)ncnc21` (stereo not drawn), the growth is -53.2% (active).
Next, `CCCCCCCCCC[N+](C)(C)N`: 55.1% (inactive); `COc1cc2cc(CN3CCN(c4nccc(-c5ccc6ccccc6c5)n4)CC3)c(=O)[nH]c2cc1OC`: 51.4% (inactive); `Cc1ccc(-c2c(-c3ccccc3)c(=O)oc3ccc(C)cc23)cc1`: 97.3% (inactive).
Next, `CC1=C([Se]CC(OC(=O)[C@@H](CSSC(C)(C)C)NC(=O)C(C)(C)C)C(=O)NCCCCCC(=O)OCc2ccccc2)C(=O)c2ccccc2C1=O` (stereo partly drawn): -21.9% (active); `CC1=C(C(=O)OCC2CCN(C(=O)OC(C)(C)C)CC2)[C@H](c2cccc(Br)c2)C2=C(CC(C)(C)CC2=O)N1`: 29.7% (inactive); `CCCCNC(=O)Oc1ccc(/C(=C(/CC)Cc2ccccc2)c2ccc(OCCN3CCCCCC3)cc2)cc1`: 6.65% (active).
Next, `COc1cc2nc(-c3ccc(Cl)cc3)cc(OCCCN3CCCC3)c2cc1OC`: 43.5% (inactive); `Cn1c(N)c(N=O)c(=O)n(C)c1=O`: 122% (inactive) and 112% (inactive); `Nc1c(C(=O)Nc2ccccc2)sc2nc3c(cc12)C(O)CCC3` (stereo not drawn): 51.6% (inactive).
With `CC(=O)NC(O)C(Cl)Cl` (stereo not drawn), the growth was 106% (inactive).
Consider `COc1cc(N=Cc2sc(Nc3nccs3)nc2O)cc(OC)c1OC`, for which the growth is 84.8% (inactive).
Regarding `Cc1ccc(NCCN(C)C)c2c(=O)c3ccccc3sc12`, the growth was 26% (inactive).
`C[C@@H](Oc1cc(-n2cnc3ccc(CN4CCN(C)CC4)cc32)sc1C(N)=O)c1ccccc1C(F)(F)F`: the growth was 6.59% (active).
For the compound `COc1cccc(NCc2nnc(Nc3ccc(Cl)cc3)c3ccccc23)c1`, the growth was -21.9% (active).
In the case of `N#Cc1ccc(-c2ccc(COc3ccc(CC4SC(=O)NC4=O)cc3)cc2)cc1` (stereo not drawn), the growth was 5.4% (active).
With `CCN(CCO)CCNc1ccc(C)c2sc3cc(Cl)ccc3c(=O)c12`, the growth was -47.7% (active).
In the case of `c1ccc(N2N=C(c3cccc(Nc4ccncc4)c3)CC2c2ccc3c(c2)OCO3)cc1` (stereo not drawn), the growth was 15.1% (inactive).
Next, `Clc1ccc(C2=NN=C3C(Cc4ccccc4)=Nc4ccccc4N3C2)cc1`: 84.7% (inactive).
Next, `CCCCCCCCCCCCCCCCCCOc1ccccc1CC(=O)OCC[N+]1(C)CCCC1`: -23.8% (active); `Cc1cc(C)c(-c2c(N)cc(Br)cc2Br)c(N)c1`: -17.1% (active); `COc1cc(C2NC(=O)c3ccccc3N2)ccc1OCCCCCOc1c(OC)cc(C2=NOC(c3cc(OC)c(OC)c(OC)c3)C2)cc1OC` (stereo not drawn): 9.53% (active).
Next, `Nc1nc(-c2cccc([N+](=O)[O-])c2)c(N=Nc2cccc([N+](=O)[O-])c2)s1`: 62% (inactive); `COc1ccc(Cn2cc(COc3cc(/C=C/C(=O)c4cc(OC)c(OC)c(OC)c4)ccc3OC)nn2)cc1`: 49% (inactive); `CC(=O)Oc1cccc(S(=O)(=O)n2cc(C(=O)C(=O)Nc3ccncc3)c3ccccc32)c1`: 7.5% (active).
With `Oc1ccc2ccccc2c1/C=N\Nc1ccccn1`, the growth is -19.3% (active).
Consider `COC(/C=C/c1ccc([N+](=O)[O-])cc1)OC`, for which the growth was 73.4% (inactive).
As for `Cc1c(C(N)=O)sc2nc(SCC(=O)Nc3ccc(Cl)cc3)n(-c3ccccc3)c(=O)c12`, the growth is 106% (inactive).
For the compound `O=C(Cc1ccccc1)Nc1nnc(NC2CCN(c3nnc(NC(=O)Cc4ccccc4)s3)CC2)s1`, the growth was 125% (inactive).
Next, `C[C@]12CC[C@@H]3c4cc(OC(F)F)c(OS(N)(=O)=O)cc4CC[C@H]3[C@@H]1CC[C@@H]2OS(N)(=O)=O`: 11.9% (inactive); `COc1ccc(C)cc1OC`: 137% (inactive).
Next, `Cc1ccc(-c2nc(C(Cl)Cl)n3nc(-c4ccccc4)cc3n2)cc1`: -21.1% (active); `O=Nc1ccc(O)c(=O)cc1`: -53.1% (active).
In the case of `O=S(=O)(NCCCNc1nccc(-c2c(-c3ccc(F)c(O)c3)nc3occn23)n1)c1ccc(Cl)cc1`, the growth is 62.2% (inactive).
Consider `Cn1c(=O)c2c(nc3n(-c4ccc(Cl)cc4Cl)c(Sc4nc(-c5ccccc5)c(C#N)c(=O)[nH]4)cn23)n(C)c1=O`, for which the growth is 60.5% (inactive).

For the origin of these results see PubChem BioAssay (NCI).
